Laboratory results published in PubChem BioAssay (NCATS).
Several values for one entry are separate records, joined by “and”; a condition that tells them apart may be missing. Equal values may be shown once. Results filed as inconclusive are left out. A structure can be active in one record and inactive in another. Unmarked numbers belong to inactive results. Activity calls are given as the source filed them. Unless noted, calls follow the shape of the dose curve; as a rule, active = well fitted curve in the direction sought with a large enough effect; inconclusive = small, poorly fitted or top-dose-only effect, or another doubt; inactive = no such curve, though single readings can be large; an effect the other way counts as inactive or inconclusive.

Columns and labels:
[1] = biological target: Cellular tumor antigen p53 (Homo sapiens) (UniProt P04637); experiment: Primary qHTS for small molecule compounds that upregulate eGFP-tagged delta133p53alpha (in N-terminal) cells. (AID 2060322); settings: NCI-H358 eGFP-delta133p53alpha fluorescence, 24 h; activation: hits give high values; also: nearly all actives have a fitted effect of over 75% in size; also: potency is read from the fitted curve at half-maximal effect;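 as to activation: series mostly up to about 56 µM; 0% = DMSO vehicle and 100% = reference activator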
Chain of Cellular tumor antigen p53 (Homo sapiens) (P04637 whole entry, looked up): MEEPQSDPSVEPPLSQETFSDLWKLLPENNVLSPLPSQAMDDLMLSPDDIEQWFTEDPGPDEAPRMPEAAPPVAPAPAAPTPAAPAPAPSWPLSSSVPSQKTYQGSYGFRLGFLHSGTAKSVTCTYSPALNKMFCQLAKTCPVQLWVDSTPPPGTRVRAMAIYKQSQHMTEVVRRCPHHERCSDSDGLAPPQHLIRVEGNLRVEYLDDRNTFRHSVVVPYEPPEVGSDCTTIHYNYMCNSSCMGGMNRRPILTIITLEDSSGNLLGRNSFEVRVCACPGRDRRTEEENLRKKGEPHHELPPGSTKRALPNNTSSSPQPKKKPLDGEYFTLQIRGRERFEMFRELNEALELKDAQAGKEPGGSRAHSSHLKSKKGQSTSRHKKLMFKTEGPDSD
Method in brief: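 NCI-H358 cells pre-induced 24 h with 10 ng/ml doxycycline to express N-terminal eGFP-delta133p53alpha, then dosed 24 h at 37C without doxycycline; fixed, Hoechst-stained, GFP intensity by laser scanning cytometry, normalized to DMSO (0%) and 57.5 uM 5-azacytidine (100%).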

[2] = biological target: Cellular tumor antigen p53 (Homo sapiens) (UniProt P04637); experiment: Primary qHTS for small molecule compounds that upregulate eGFP-tagged delta133p53alpha (in C-terminal) cells. (AID 2060324); also: potency is read from the fitted curve at half-maximal effect
Method in brief: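 NCI-H358 cells with doxycycline-inducible D133p53a-eGFP (C-terminal tag), pre-induced 24 h with 100 ng/ml doxycycline, plated 800/well in doxycycline-free medium and treated 24 h at 37 °C with compound titrations. Cells were then fixed and Hoechst-stained, and GFP intensity was read by laser scanning cytometry.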

[3] = biological target: Aldehyde dehydrogenase, mitochondrial (Homo sapiens) (UniProt P05091); experiment: qHTS for Inhibitors of the Aldehyde Dehydrogenase Family (ALDH2) Validation screens (AID 2061302; active = well fitted inhibition curve with a large enough effect; title and protocol of this record describe different tests; also: potency is read from the fitted curve at half-maximal effect)
[4] = biological target: Retinaldehyde dehydrogenase 3 (Homo sapiens) (UniProt P47895); experiment: qHTS for Inhibitors of the Aldehyde Dehydrogenase Family (ALDH1A3) Validation screen (AID 2061312); also: % is scaled to controls: 0 for no effect and ±100 for the full control effect; nearly all actives have a fitted effect of over 45% in size
[5] = BET inhibitor-based combinations targeting novel dependencies in MECOM-rearranged (r) AML: SET-2 cell line (AID 2202231); settings: SET-2 AML cells viability, CellTiter-Glo luminescence, 48 h; viability: hits give low values, concentration not given here; also: nearly all actives have a fitted effect of over 35% in size; also: potency is read from the fitted curve at half-maximal effect;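 as to viability: plate controls were DMSO treated cells for no effect and wells without cells for full effect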
Method in brief: (§1)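 Luminescent ATP readout (CellTiter-Glo) after 48 hr drug exposure gives viability. Curves span 11 concentrations and are normalized to DMSO and empty wells. Activity is reported as area under the curve and its Z-transform within each cell line.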

[6] = BET inhibitor-based combinations targeting novel dependencies in MECOM-rearranged (r) AML: OCI-AML3 cell line (AID 2202232); settings: Potency: OCI-AML3 viability; also: potency is read from the fitted curve at half-maximal effect; nearly all actives have a fitted effect of over 35% in size
Method in brief: as §1

[7] = BET inhibitor-based combinations targeting novel dependencies in MECOM-rearranged (r) AML: MV-4-11 cell line (AID 2202233); also: potency is read from the fitted curve at half-maximal effect; nearly all actives have a fitted effect of over 45% in size
Method in brief: (§2)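 Luminescent ATP readout (CellTiter-Glo, 15 min at room temperature) after 48 hr drug exposure gave viability. Dose-response curves, normalized to DMSO and empty-well controls, were summarized as area under the curve and its mean-centred Z-score.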

[8] = BET inhibitor-based combinations targeting novel dependencies in MECOM-rearranged (r) AML: HNT-34 cell line (AID 2202234); also: nearly all actives have a fitted effect of over 35% in size; also: potency is read from the fitted curve at half-maximal effect
Method in brief: as §2

[9] = BET inhibitor-based combinations targeting novel dependencies in MECOM-rearranged (r) AML: UCSD-AML1 cell line (AID 2202235); also: nearly all actives have a fitted effect of over 40% in size; also: potency is read from the fitted curve at half-maximal effect
Method in brief: as §2

[10] = BET inhibitor-based combinations targeting novel dependencies in MECOM-rearranged (r) AML: AML-191 cell line (AID 2202236; also: nearly all actives have a fitted effect of over 35% in size; also: potency is read from the fitted curve at half-maximal effect)
Method in brief: as §1

[11] = BET inhibitor-based combinations targeting novel dependencies in MECOM-rearranged (r) AML: AML-194 cell line (AID 2202237; also: nearly all actives have a fitted effect of over 40% in size; also: potency is read from the fitted curve at half-maximal effect)
Method in brief: as §1

[12] = biological target: Aldehyde dehydrogenase, mitochondrial (Homo sapiens) (UniProt P05091); experiment: qHTS for Inhibitors of the Aldehyde Dehydrogenase Family (ALDH2) Confirmatory screens (AID 2061303; active = well fitted inhibition curve with a large enough effect; title and protocol of this record describe different tests; also: % is scaled to controls: 0 for no effect and ±100 for the full control effect; nearly all actives have a fitted effect of over 45% in size)
[13] = qHTS for Inhibitors of the Aldehyde Dehydrogenase Family (ALDH1A2, ALDH1A3, ALDH2, ALDH3A1) (AID 2061307); also: % is scaled to controls: 0 for no effect and ±100 for the full control effect; nearly all actives have a fitted effect of over 50% in size
[14] = biological target: Retinaldehyde dehydrogenase 3 (Homo sapiens) (UniProt P47895); experiment: qHTS for Inhibitors of the Aldehyde Dehydrogenase Family (ALDH1A3) Confirmatory screens (AID 2061311); also: nearly all actives have a fitted effect of over 60% in size
[15] = biological target: Retinal dehydrogenase 2 (Homo sapiens) (UniProt O94788); experiment: qHTS for Inhibitors of the Aldehyde Dehydrogenase Family (ALDH1A2) Confirmation screens (AID 2061314); also: % is scaled to controls: 0 for no effect and ±100 for the full control effect; nearly all actives have a fitted effect of over 65% in size
[16] = biological target: Aldehyde dehydrogenase 1A1 (Homo sapiens) (UniProt P00352); experiment: qHTS for Inhibitors of the Aldehyde Dehydrogenase Family (ALDH1A1) Confirmatory screens (AID 2061316); also: nearly all actives have a fitted effect of over 65% in size
[17] = biological target: Aldehyde dehydrogenase, mitochondrial (Homo sapiens) (UniProt P05091); experiment: qHTS for Inhibitors of the Aldehyde Dehydrogenase Family (ALDH2) Primary screen (AID 2061308);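 also: plate controls were vehicle for no effect and reference inhibitor for full effect; nearly all actives have a fitted effect of over 55% in size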
[18] = biological target: Retinaldehyde dehydrogenase 3 (Homo sapiens) (UniProt P47895); experiment: qHTS for Inhibitors of the Aldehyde Dehydrogenase Family (ALDH1A3) Primary screen (AID 2061315);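 also: plate controls were DMSO vehicle for no effect and reference inhibitor for full effect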

CON=C(C(=O)N[C@@H]1C(=O)N2C(C(=O)O)=C(CSC(=O)c3ccco3)CS[C@H]12)c1csc(N)n1
activation [1]: 4.83%

CCCSS/C(CCO)=C(\C)N(C=O)Cc1cnc(C)nc1N
Potency [1]: 30.9 µM (active)

CNCC[C@H](Oc1cccc2ccccc12)c1cccs1
Potency [1]: 17.4 µM (active)
activation [1]: 8.04%

OCCc1ccccc1
activation [1]: 1.69%

CC(C)OC(=O)OCOP(=O)(CO[C@H](C)Cn1cnc2c(N)ncnc21)OCOC(=O)OC(C)C
activation [1]: -1.51% and -14.1%

CC1(C)[C@@H](OC(=O)CCC(=O)O)CC[C@]2(C)[C@H]3C(=O)C=C4[C@@H]5C[C@@](C)(C(=O)O)CC[C@]5(C)CC[C@@]4(C)[C@]3(C)CC[C@@H]12
activation [1]: 0.565%

CCCCC(=O)O[C@]1(C(=O)CO)CC[C@H]2[C@@H]3CCC4=CC(=O)CC[C@]4(C)[C@H]3[C@@H](O)C[C@@]21C
activation [1]: 29.3%

COCCOC(=O)C1=C(C)NC(C)=C(C(=O)OC(C)C)C1c1cccc([N+](=O)[O-])c1 (configuration not stated)
Potency [1]: 6.92 µM (active)
activation [1]: -10.6%
Potency [2]: inactive
Potency [3]: inactive
Potency [4]: inactive

CN1C[C@H](C(=O)N[C@]2(C)O[C@@]3(O)[C@@H]4CCCN4C(=O)[C@H](Cc4ccccc4)N3C2=O)C[C@@H]2c3cccc4[nH]cc(c34)C[C@H]21
Potency [1]: 24.6 µM (active)
activation [1]: 7.67%
Potency [3]: inactive

CC[C@H]1CN2CCc3cc(OC)c(OC)cc3[C@@H]2C[C@@H]1C[C@H]1NCCc2cc(OC)c(OC)cc21
Potency [1]: 0.617 µM (active)
activation [1]: 20.5%
Potency [2]: 0.151 µM (active)
Potency [3]: inactive
Potency [4]: inactive
Potency [5]: 0.372 µM (active)
Potency [6]: 0.468 µM (active)
Potency [7]: 0.235 µM (active)
Potency [8]: 0.332 µM (active)
Potency [9]: 0.372 µM (active)
Potency [10]: 0.417 µM (active)
Potency [11]: 0.372 µM (active)

CCc1cccc(CC)c1NC(=O)CN(CC(=O)O)CC(=O)O
activation [1]: 26.6%

COc1ccc(OC(=O)N(CC(=O)O)Cc2ccc(OCCc3nc(-c4ccccc4)oc3C)cc2)cc1
activation [1]: -10.7%

OC[C@@H](O)[C@@H](O)[C@H](O)[C@H](O)CO
activation [1]: -9.21%

O=C(O)C(Cc1cc(I)c(O)c(I)c1)c1ccccc1 (configuration not stated)
activation [1]: -19.8%

CCc1ccc(C=C2SC(=S)NC2=O)cc1
activation [1]: 32.5%

CCN(CC)CCNC(=O)c1cc(Br)c(N)cc1OC
activation [1]: 13%

CCCCCOc1ccccc1/C(=C\SC)n1ccnc1
activation [1]: -16.7%

COC(=O)/C=C\C(=O)OC
activation [1]: -9.6%

Oc1ccc(-c2nc(-c3ccc(F)cc3)c(-c3ccncc3)[nH]2)cc1
Potency [1]: 38.5 µM (active)
activation [1]: 9.98% and -12.3%
Potency [2]: inactive
Potency [3]: inactive
Potency [4]: inactive
Potency [7]: 18.6 µM (active)

CC[N+](CC)(CC)CCOc1ccc(/C=C/c2ccccc2)cc1
activation [1]: -19.2%

CC(=O)NS(=O)(=O)c1ccc(N)cc1
activation [1]: -1.67%

CCOC(=O)C(C#N)=C(c1ccccc1)c1ccccc1
activation [1]: -3.35%

O=C(c1ccccc1)c1ccccc1
activation [1]: 16.4%

COC(=O)c1nc(Cl)c(Cl)nc1N
Potency [1]: 27.6 µM (active)

O=P(O)(O)OCC(O)CO (configuration not stated)
activation [1]: -9.21%

COCC(=O)O[C@]1(CCN(C)CCCc2nc3ccccc3[nH]2)CCc2cc(F)ccc2[C@@H]1C(C)C
Potency [1]: 21.9 µM (active)
activation [1]: 29.4%
Potency [3]: inactive
Potency [12]: inactive
Potency [13]: inactive
Potency [14]: inactive
Potency [15]: inactive
Potency [16]: inactive

CCOC(=O)c1ccc(O)c(O)c1
activation [1]: -23.2%

CC(=O)N1CCN(c2ccc(OCc3nn(C)c(C)c3-c3cccc4c(CCCOc5cc(C)c(Cl)c(C)c5)c(C(=O)O)n(Cc5cccnc5)c34)cc2)CC1
activation [1]: -5.22%

C=CCc1ccc(O)c(OC)c1
activation [1]: 15.1%

Cc1c(C)n(CCN(C)C)c2ccc(C(=O)OCCN(C)C)cc12
activation [1]: -11.9%

CC(=O)Nc1cccc(O)c1
activation [1]: -4.18%

CCCCCCCC(=O)[O-].CCCCCCCC(=O)[O-].[Zn+2]
activation [1]: 14.1%

COCC(=O)Nc1c(I)c(C(=O)NCC(O)CO)c(I)c(C(=O)N(C)CC(O)CO)c1I (configuration not stated)
activation [1]: -4.18%

CCOC(=O)Nc1ccc(NCc2ccc(F)cc2)nc1N
Potency [1]: 2.19 µM (active)
activation [1]: -4.52% and 42.2%
Potency [2]: 13.5 µM (active)
Potency [3]: 5.01 µM (active)
viability [5]: 107%
Potency [8]: inactive
Potency [9]: inactive
Potency [10]: inactive
Potency [11]: inactive

c1ccc(CCNc2nc(-c3ccccc3)cs2)cc1
activation [1]: 20.1%

O=C(c1ccc(F)c(F)c1Nc1ccc(I)cc1F)N1CC(O)([C@H]2CCCCN2)C1
activation [1]: 17.1%

CC(C)COCC(CN(Cc1ccccc1)c1ccccc1)N1CCCC1 (configuration not stated)
Potency [1]: 34.7 µM (active)
activation [1]: -16.2%
Potency [2]: inactive
Potency [3]: inactive
Potency [4]: inactive
Potency [5]: 23.5 µM (active)
Potency [6]: 18.6 µM (active)
Potency [7]: 26.3 µM (active)
Potency [8]: 16.6 µM (active)
Potency [9]: 20.9 µM (active)
Potency [10]: 20.9 µM (active)
Potency [11]: 23.5 µM (active)

CCN(CC)CCOc1ccc(Nc2ncc3cc(-c4c(Cl)cccc4Cl)c(=O)n(C)c3n2)cc1
Potency [1]: 5.44 µM (active)
activation [1]: -1.41%
Potency [2]: 26.9 µM (active)
Potency [3]: inactive
Potency [12]: inactive
Potency [13]: inactive
Potency [14]: inactive
Potency [16]: inactive
Potency [5]: 3.72 µM (active)
Potency [6]: 2.63 µM (active)
Potency [8]: 0.0295 µM (active)
Potency [9]: 2.95 µM (active)
Potency [10]: 2.35 µM (active)
Potency [11]: 2.95 µM (active)

COC(=O)[C@H]1[C@H]2C[C@@H]3c4[nH]c5cc(OC)ccc5c4CCN3C[C@H]2C[C@@H](OC(=O)c2cc(OC)c(OC)c(OC)c2)[C@@H]1OC
Potency [1]: 27.6 µM (active)
activation [1]: -18%
Potency [2]: 26.9 µM (active)
Potency [3]: inactive
Potency [17]: inactive
Potency [4]: inactive
Potency [18]: inactive
